Source: PubChem
Hits are enriched below; roughly 10% of the tested compounds scored in any of these assays.
NIH3T3 tox: Cytotoxic Profiling in NIH 3T3 Cell Line of Diverse Libraries Using Quantitative High-Throughput Screening. NIH 3T3 viability, CellTiter-Glo ATP luminescence, 48-72 h. Potency, µM (doses to about 96.7 µM), inactives show at the highest dose activity change, negative = cytotoxicity, usual class: inhibitors. 4.3% of 94,000 active. AID 1345082, 2018; also: nearly all actives have a fitted effect of over 55% in size
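Viability of NIH 3T3 cells after 48 or 72 hr compound treatment at 37 °C was assessed by CellTiter-Glo, with luminescence imaged following a 10 min room-temperature step.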
HEK293 tox: Cytotoxic Profiling in HEK 293 Cell Line of Diverse Libraries Using Quantitative High-Throughput Screening; HEK 293 viability, ATP luminescence (CellTiter-Glo), 48-72 h; AID 1345083, 2018; Potency, µM (top dose mostly 115 µM), for inactives: at the highest dose activity change, negative = cytotoxicity, actives largely listed as inhibitors; 6.6% of 94,000 active; also: nearly all actives have a fitted effect of over 60% in size
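ATP-coupled CellTiter-Glo luminescence served as viability read-out, recorded 10 min after reagent addition at room temperature. HEK 293 cells, 250 cells/well, had been incubated with pintool-transferred compound for 48 or 72 hr at 37 degree Celsius.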
hNpr1 antagonist: Natriuretic polypeptide receptor (hNpr1) antagonism - Primary qHTS; Atrial natriuretic peptide receptor 1 (Homo sapiens), P16066; HEK293 hNpr1 GloSensor cGMP, ANP-stimulated luminescence; Potency, µM (titrated, usually from 46.3 µM), without a hit: at the highest dose activity change, negative = inhibition, most hits filed as inhibitors; 1.6% of 76,000 active; AID 1347048, 2019; calls by dose curve; also: nearly all actives have a fitted effect of over 60% in size
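HEK293 cells stably expressing human Npr1 and cGMP GloSensor pGS-40F, loaded 2 h with 2% GloSensor reagent, given compound 30 min at room temperature. Luminescence read before and 20 min after 0.1 nM hNppA.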
Luciferase inh: Firefly luciferase inhibition profiling of diverse chemical library using quantitative high-throughput screening; Luciferin 4-monooxygenase (Photinus pyralis), P08659; purified P. pyralis luciferase, luminescence, biochemical; Potency, µM (titrated, usually from 115 µM), actives largely listed as inhibitors; 2.5% of 76,000 active; AID 1347043, 2019; also: nearly all actives have a fitted effect of over 65% in size
Target sequence (P08659 whole entry, looked up): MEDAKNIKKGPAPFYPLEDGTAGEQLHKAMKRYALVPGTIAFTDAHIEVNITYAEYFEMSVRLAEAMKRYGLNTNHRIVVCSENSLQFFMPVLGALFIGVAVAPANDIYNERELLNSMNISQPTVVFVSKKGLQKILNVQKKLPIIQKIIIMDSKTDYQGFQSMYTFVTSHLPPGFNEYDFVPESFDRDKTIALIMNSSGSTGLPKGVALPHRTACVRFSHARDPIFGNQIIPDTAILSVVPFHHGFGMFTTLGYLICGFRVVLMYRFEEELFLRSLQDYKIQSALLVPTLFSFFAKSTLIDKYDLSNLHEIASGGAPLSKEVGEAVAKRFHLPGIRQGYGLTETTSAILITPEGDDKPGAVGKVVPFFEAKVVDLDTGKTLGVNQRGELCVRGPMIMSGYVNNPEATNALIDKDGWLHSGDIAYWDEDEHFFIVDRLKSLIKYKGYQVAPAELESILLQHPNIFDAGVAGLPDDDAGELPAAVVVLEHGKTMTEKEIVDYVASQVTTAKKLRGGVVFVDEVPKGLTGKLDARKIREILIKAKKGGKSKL
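Biochemical qHTS: compound (6-point titration) added to 10uM D-luciferin plus 10uM ATP in Tris acetate pH 7.5 buffer with Mg, Tween-20 and BSA, then purified enzyme at 10nM; light output imaged.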
GPT2 inhibitor: Primary qHTS assay for inhibitors of Glutamate pyruvate transaminase 2 (GPT2). Recombinant GPT2, coupled pyruvate oxidase/HRP Amplex Red fluorescence. AID 1671188, 2021. Alanine aminotransferase 2 (Homo sapiens), Q8TD30. Potency, µM (titrated, usually from 57.7 µM), for the others: top-dose activity change, negative = inhibition, usual class: inhibitors. 0.25% of 100,000 active; also: nearly all actives have a fitted effect of over 60% in size
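Recombinant GPT2 (10ng/uL) with 250uM a-KG and 2mM L-alanine, 30 min at room temperature, in HEPES pH 7.5 buffer. Pyruvate detected by pyruvate oxidase/HRP/Amplex Red fluorescence after 30 min in the dark; AOA (50uM) as positive control.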
An asterisk follows results filed as active; i = inactive; ? = inconclusive; . = no result shown; [ ] = remark or other dose. Unless noted, calls follow the shape of the dose curve; as a rule, active = well fitted curve in the direction sought with a large enough effect; inconclusive = small, poorly fitted or top-dose-only effect, or another doubt; inactive = no such curve, though single readings can be large; an effect the other way counts as inactive or inconclusive. % is scaled to controls: 0 for no effect and ±100 for the full control effect; potency is read from the fitted curve at half-maximal effect.

SMILES	NIH3T3 tox	HEK293 tox	hNpr1 antagonist	Luciferase inh	GPT2 inhibitor
COc1cc2c(cc1OCC1CC1)NC(=O)C21CCN(C(=O)c2cccc(C#N)c2)CC1	?	79µM*	0%[70.6 µM]	i	5%[88.5 µM]
CN1CCN(C(=O)Cc2c[nH]c3ncc(-c4cccc(OC(F)(F)F)c4)cc23)CC1	79µM*	?	-1%[70.6 µM]	i	?
COc1ccc(NC(=O)N2[C@H]3CC[C@@H]2c2cnc(C)nc2C3)cc1OC	i	i	5%	i	?
C[C@H]1CCC[C@H](O)CCC/C=C/c2cc(O)cc(O)c2C(=O)O1	.	.	.	.	i
Cc1ccc(C(=O)NC[C@H]2C[C@@H]3CCN2C[C@@H]3c2cc(-c3cccs3)nn2C)cc1	112µM*	?	2%[70.6 µM]	i	-8%[88.5 µM]
COc1cc2c(cc1OCc1ccccc1)N([S+](=O)([O-])c1cccc3cccnc13)CC21CCN(C)CC1	18µM*	25µM*	-16%	i	-6%
OC(CNc1ccccc1)Cn1c2ccc(Br)cc2c2cc(Br)ccc21 (stereo unspecified)	.	.	.	.	0%
CCOC(=O)[C@H]1CN(C(=O)Nc2ccc3c(c2)OCO3)[C@]2(C)C(=O)N(CC3CC3)c3ccccc3[C@H]12	?	35µM*	.	.	i
CC(C)OC(=O)c1ccnc2cc(C(OCCN3CCCCC3)c3ccccc3Cl)sc12 (stereo unspecified)	.	.	.	.	i
CCOC(=O)[C@H]1CN(C(=O)NCc2ccccc2)[C@]2(C)C(=O)N(CCOC)c3ccccc3[C@H]12	?	-5%[57.5 µM]	.	.	-13%[27.3 µM]
O=S(=O)(NC[C@H]1C[C@@H]2CCN1C[C@@H]2CN1CCCC1)c1ccc(Cl)cc1	79µM*	?	-1%[70.6 µM]	i	-27%[88.5 µM]
COc1ccc(-c2cnc3[nH]cc(CC(=O)N4CCN(C)CC4)c3c2)cc1OC	?	-22%[172 µM]	5%[70.6 µM]	i	i
COc1cc2c(cc1OCc1ccncc1)NC(=O)C21CCN(C(=O)c2cccnc2)CC1	35µM*	4%	1%	i	5%
CN1CCN(C[C@H]2CN3CC[C@H]2C[C@@H]3CNS(=O)(=O)c2ccccc2)CC1	-23%[174 µM]	-4%[172 µM]	3%[70.6 µM]	i	2%[88.5 µM]
O=C1Nc2ccccc2C12CCN(Cc1cccnc1)C2 (stereo unspecified)	-19%[138 µM]	-17%[172 µM]	0%[70.6 µM]	i	4%[88.5 µM]
O=S(=O)(NC[C@H]1C[C@@H]2CCN1C[C@@H]2CN1CCc2ccccc21)c1ccccc1	56µM*	56µM*	-14%[70.6 µM]	i	?
O=C(O)CCC(=O)N1C[C@@H]2C[C@H](C1)c1ccc(-c3ccc(Cl)cc3)c(=O)n1C2	i	2%[172 µM]	0%[70.6 µM]	i	i
COc1cc2c(cc1OCc1ccccc1)NC(=O)C21CCN(Cc2ccccn2)CC1	89µM*	79µM*	5%[70.6 µM]	i	i
c1ccc(Nc2cc3c(cn2)CN(CC2CC2)CCN3)cc1	?	35µM*	4%[70.6 µM]	35µM*	4%[88.5 µM]
Cc1noc(C)c1S(=O)(=O)N1[C@H]2CC[C@@H]1c1cnc(-c3ccc(F)cc3)nc1C2	?	45µM*	?	i	i
COc1ccccc1-c1cc([C@H]2CN3CC[C@H]2C[C@@H]3COC(=O)Nc2ccc(C(C)C)cc2)nc(C)n1	?	5µM*	-26%	18µM*	-3%
CC1=CC2OC3CC(O)[C@](C)([C@@]2(C)C(O)C1=O)[C@]31CO1 (stereo partly specified)	.	.	.	.	3%
COc1cc2c(cc1Oc1cccc(N(C)C)c1)NC(=O)C21CCN(Cc2nccn2C)CC1	-18%	?	-23%	i	0%
CC(=O)c1ccc(NC(=O)NC[C@H]2C[C@@H]3CCN2C[C@@H]3CN(C)Cc2ccccc2)cc1	89µM*	100µM*	1%[70.6 µM]	i	3%[88.5 µM]
COc1ccc2c(c1)C1(CCN(C(=O)Nc3cccc(C)c3)C1)C(=O)N2C (stereo unspecified)	-7%	-16%	-8%	i	i
SMILES	NIH3T3 tox	HEK293 tox	hNpr1 antagonist	Luciferase inh	GPT2 inhibitor
O=C(CCc1nc2ccccc2s1)N1[C@H]2CC[C@@H]1c1cnc(-c3ccc(F)cc3)nc1C2	-26%	40µM*	0.71µM*	i	i
CCN1CCN(C(=O)Cc2ccc(Nc3ncc(F)c(Nc4ccc(C(=O)Nc5ccccc5Cl)cc4)n3)cc2)CC1	.	.	.	.	i
O=C(N1CCCC1)N1C2CCC1CN(Cc1cccnc1)C2	-22%	-27%	.	.	?
CC(=O)O[C@H]1CN2CCC1CC2	.	.	.	.	i
COc1cc2c(cc1OCC1CC1)NC(=O)C21CCN(Cc2nccs2)CC1	?	?	-12%[70.6 µM]	i	-14%[88.5 µM]
CN1CCN(C(=O)Cc2c[nH]c3ncc(-c4ccccc4Oc4ccccc4)cc23)CC1	?	79µM*	?	i	-1%[88.5 µM]
CCOC(=O)[C@@H]1[C@H]2c3ccccc3N(CCOC)C(=O)[C@H]2N(C(=O)OCC)[C@@H]1c1ccccc1	-27%	?	.	.	.
Cc1noc(C)c1S(=O)(=O)N1[C@H]2CC[C@@H]1c1cnc(-c3ccccc3)nc1C2	-26%	?	?	i	4%
COc1cc2c(cc1OC1CCCC1)NC(=O)C21CCN(C(=O)Cc2ccccc2)CC1	89µM*	79µM*	?	i	?
COc1ccc2c(c1)C1(CCN(S(=O)(=O)c3cccc(F)c3)C1)C(=O)N2C (stereo unspecified)	-19%	45µM*	-9%	i	i
Cc1ccc(C(=O)NC[C@H]2C[C@@H]3CCN2C[C@@H]3c2cc(C3CCCCC3)nn2C)cc1	35µM*	?	-11%[70.6 µM]	i	-1%[88.5 µM]
COc1ccc(-c2cc([C@H]3CN4CC[C@H]3C[C@@H]4CNC(C)=O)n(C)n2)cc1	?	-3%[172 µM]	6%[70.6 µM]	i	1%[88.5 µM]
CN1CC[C@]23c4c5ccc(O)c4O[C@H]2[C@@H](O)C=C[C@H]3[C@H]1C5	.	.	.	.	28µM*
COc1cc2c(cc1OC1CCCC1)NC(=O)C21CCN(c2ncccn2)CC1	?	100µM*	0%[70.6 µM]	i	5%[88.5 µM]
